Results reported in PubChem BioAssay (NCI).
This is part of a sample that, as a whole, favours compounds with a hit. Of some 83,000 tested, about 20% had one in any assay.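 The endpoint reported here, percent growth, reads 100 for growth as untreated, 0 for no net growth and -100 for all cells dead.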 Unmarked numbers belong to inactive results. The source made the active and inactive calls. The calls were made as follows: active = growth percent below 10; inactive = the rest.

What was measured:
Test in all cases: NCI-60 one-dose screen, 48 h (100 = growth as untreated, 0 = no growth, -100 = all killed)
Conditions in all cases: 10 µM
NCI-H23 lung = system: NCI-H23 lung
NCI-H226 lung = system: NCI-H226 lung
NCI-H322M lung = system: NCI-H322M lung
HOP-62 NSCLC = system: HOP-62 NSCLC
NCI-H460 lung = system: NCI-H460 lung
HOP-92 NSCLC = system: HOP-92 NSCLC
NCI-H522 lung = system: NCI-H522 lung
A549/ATCC NSCLC = system: A549/ATCC NSCLC
786-0 renal = system: 786-0 renal
COLO 205 colon = system: COLO 205 colon

| Structure (SMILES) | growth (NCI-H23 lung) | growth (NCI-H226 lung) | growth (NCI-H322M lung) | growth (HOP-62 NSCLC) | growth (NCI-H460 lung) | growth (HOP-92 NSCLC) | growth (NCI-H522 lung) | growth (A549/ATCC NSCLC) | growth (786-0 renal) | growth (COLO 205 colon) |
| --- | --- | --- | --- | --- | --- | --- | --- | --- | --- | --- |
| COc1cc2ccnc(C=O)c2cc1OC | 83.5% | 101% | 87.5% | 89.7% | 107% | 51.2% | 68.4% | 101% | 99.9% | 92.9% |
| COc1ccc(-c2nc3sc(-c4ccccc4)c(-c4ccccc4)n3c2/C=C/c2ccc(F)cc2)cc1 | 97% | 107% | 103% | 95.9% | 92.9% | 94.5% | 106% | 83.8% | 100% | 99.6% |
| CC1(C)Cc2c(cn(Cc3ccccc3)c2-c2ccccc2)-c2oncc21 | 96.7% | 92.2% | 126% | 107% | 113% | 67.8% | 90.1% | 86.2% | 97.5% | 103% |
| O=C(CSc1nnc(-c2ccc(Cl)cc2)o1)c1ccccc1 | 88.7% | 96.3% | 119% | 91.1% | 105% | 107% | 78.6% | 73.2% | 92.8% | 108% |
| COc1ccc(-c2cc(/C=C/C(=O)c3ccc(N)cc3)[nH]n2)cc1OC | 51.6% | 82.3% | 38.3% | 55.4% | 3.19% (active) | 33.5% | 24.7% | 32% | 42.6% | 27.1% |
| Cc1c(C(=O)N[C@H](CO)Cc2ccccc2)[nH]c2ccc(Cl)cc2c1=O | 101% | 120% | 108% | 100% | 106% | 94.7% | 83.8% | 87.1% | 96.4% | 104% |
| NC1CCC(Nc2nc(NCc3ccc(-c4cccs4)nc3)c3ncn(C4CCCC4)c3n2)CC1 (stereo not given) | -33.8% (active) | -9.23% (active) | 19% | -2.05% (active) | 3.28% (active) | -13% (active) | -52.6% (active) | 4.31% (active) | 0.15% (active) | -51.4% (active) |
| NCCNc1ccc2cc(-c3nc4ccccc4[nH]3)c(=O)oc2c1 | 90.7% | 87.4% | 103% | 94.7% | 98.9% | 82.7% | 97.3% | 102% | 106% | 104% |
| O=C(Nc1ccc(Oc2ccc(Nc3nc4ccccc4s3)cc2)cc1)Nc1ccc(Cl)c(Cl)c1 | 8.31% (active) | 46.5% | 56.6% | 47% | 15.8% | 37.9% | 7.82% (active) | 32.8% | 43.3% | 31.1% |
| c1ccc(CNc2nc(Nc3ccc(-c4nc5ccccc5[nH]4)cc3)c3cn[nH]c3n2)cc1 | 14.5% | 39.6% | 28.6% | -17.4% (active) | 4.06% (active) | 14.7% | -45.7% (active) | 4.29% (active) | -78.4% (active) | -60.1% (active) |
| COc1ccc(-c2ccccc2)cc1C(=O)c1ccc(-c2ccccc2)cc1 | 73.6% | 88.2% | 75.5% | 70.4% | 88.9% | 88.4% | 42.7% | 63.7% | 77.4% | 82.5% |
| COc1ccc(Nc2ccnc(N3CCN(c4ccnc5cc(Cl)ccc45)CC3)n2)cc1 | 9.35% (active) | 1.67% (active) | 14.4% | 16.5% | 4.6% (active) | -21.9% (active) | -17.9% (active) | 7.39% (active) | 7.79% (active) | -7.2% (active) |
| C=CCN1C(=O)/C(=C\c2ccc3c(c2)CCC3)SC1=S | 90.3% | 96.7% | 106% | 76.3% | 107% | 91.5% | -22.1% (active) | 105% | 104% | 109% |
| N#CN1CC[C@H](C(=O)Nc2ncc(-c3ccccc3)s2)C1 | -9.83% (active) | -6.52% (active) | 28.4% | -3.88% (active) | 2.02% (active) | 0.798% (active) | -35.6% (active) | -5.79% (active) | 3.56% (active) | -63.3% (active) |
| COc1ccc(CCc2nc3cc(-c4c(C)noc4C)ccc3n2CCN2CCOCC2)cc1 | 49.5% | 48.3% | 75.8% | 40.2% | 30.4% | -7.34% (active) | 12% | 26.4% | 60.8% | 5.86% (active) |
| Cc1ccc(C(=O)O)c(N)c1C | 94.4% | 98.6% | 96.1% | 90.2% | 108% | 98.8% | 87.3% | 111% | 103% | 117% |
| O=C(Nc1cccc(Cl)c1)Nc1cc2ncncc2cc1OCc1cccc(F)c1 | 20.6% | 37.1% | 15.5% | -4.3% (active) | 4.36% (active) | -4.78% (active) | -8.47% (active) | 2.26% (active) | 39% | -69.6% (active) |
| COCc1cc2c(cc1Br)OCO2 | 96.7% | 95.5% | 96.5% | 87.3% | 106% | 102% | 88.6% | 88.4% | 102% | 102% |
| CCCCCCCCCCCCc1ccc(C(=O)/C=C/C(=O)O)cc1 | 78.6% | 121% | 116% | 93% | 94.2% | 46.4% | -24.2% (active) | 78.4% | -3.51% (active) | 21.6% |
| CNCCCNCCCN1C(=O)c2ccc3c4c(ccc(c24)C1=O)C(=O)N(CCCNCc1ccccc1OC)C3=O | -31% (active) | 8.88% (active) | 1.15% (active) | 7.81% (active) | -16.6% (active) | -32.1% (active) | -52.7% (active) | 1.84% (active) | 10.4% | -72.8% (active) |
| O=C(O)c1ccccc1C(=O)c1cccc2c(F)cccc12 | 102% | 97.4% | 108% | 105% | 115% | 83% | 103% | 96.9% | 104% | 102% |
| CCN(CC)CC(O)Cc1ccc(OC)cc1 (stereo not given) | 108% | 99.5% | 121% | 104% | 117% | 108% | 97.8% | 104% | 100% | 109% |
| CCOC(=O)c1cc2c(n1Cc1cccc(OC)c1)-c1oncc1CC2 | 48.9% | 50% | -0.987% (active) | 37.8% | 10% | 30.5% | 13.7% | 42.6% | 36.5% | 9.01% (active) |
| CC1(C)CC(=O)c2c(nc3ccc(Cl)cc3c2-c2ccccc2)C1 | 89.9% | 97.6% | 103% | 92.1% | 90.1% | 45.6% | 73% | 95.7% | 101% | 94.5% |
| CCn1nc(-c2ccc(C(=O)OC)cc2)nc2c(=O)n(C)c(=O)nc1-2 | 104% | 33.5% | 45.4% | -1.34% (active) | 47.8% | -13.1% (active) | 77% | 35.8% | -18.7% (active) | 87.2% |
| Clc1cc(Cl)c(OCCCCCCN2CCNCC2)c(Cl)c1 | 53.9% | 94% | 78.3% | 77.6% | -39.8% (active) | -0.831% (active) | 55.1% | 53.8% | 23.1% | -71.3% (active) |
| COc1cc(/C=C/C(=O)c2cc(-c3ccc(C(F)(F)F)cc3)ccc2O)cc(OC)c1OC | 64.3% | 84.1% | 82.1% | 98.7% | 56.5% | 63.1% | 40.8% | 81.4% | 80.3% | 71.6% |
| Nc1cc2c(cc1Cl)-c1ccc(Cl)cc1C2=O | 98.3% | 105% | 103% | 90.2% | 96.6% | 78.1% | 90.3% | 85.7% | 103% | 95.1% |
